According to PubChem BioAssay (NCATS):
Records with an inconclusive call do not appear. Calls of active or inactive are those of the source. Calls come from the whole dose curve; as a rule, active = well fitted curve in the direction sought with a large enough effect; inconclusive = small, poorly fitted or top-dose-only effect, or another doubt; inactive = no such curve, though single readings can be large; an effect the other way counts as inactive or inconclusive.

Legend:
CRL-7250 = normal cell line; experiment: Cytotoxic Profiling of Annotated Libraries Using Quantitative High-Throughput Screening (AID 1296008); conditions: Five cell lines viability, CellTiter-Glo ATP luminescence, 48-72 h; max response: stronger effect = lower value; note: nearly all actives have a fitted effect of over 60% in size; for max response: % is set by controls: 0 for no effect and ±100 for the full control effect
Outline: (§1)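 Cells exposed to compounds for 48 or 72 hr at 37 degrees Celsius. Viability read as ATP-coupled luminescence with CellTiter-Glo after 10 min at room temperature.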

HEK293 = experiment: as above; conditions: Five cell lines viability, CellTiter-Glo ATP luminescence, 48-72 h; max response: stronger effect = lower value
Outline: as §1

HaCat = experiment: as above; conditions: Five cell lines viability, CellTiter-Glo ATP luminescence, 48-72 h; max response: stronger effect = lower value
Outline: as §1

KB-3-1 = experiment: as above; conditions: Five cell lines viability, CellTiter-Glo ATP luminescence, 48-72 h; max response: stronger effect = lower value
Outline: as §1

NIH3T3 [1] = experiment: as above; conditions: Five cell lines viability, CellTiter-Glo ATP luminescence, 48-72 h; max response: stronger effect = lower value
Outline: as §1

NIH3T3 [2] = experiment: qHTS assay to identify novel small-molecules to repurpose for Merkel cell carcinoma treatment (AID 1296009); conditions: MCC and control cell lines, CellTiter-Glo viability, 72 h; at 44.8 µM (top of the series) unless noted; note: nearly all actives have a fitted effect of over 60% in size
Outline: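 Dose-response viability screen; 72 hr exposure at 37 degree celsius; CellTiter-Glo added, 10 min room temperature, luminescence read; RLUs scaled between no-cell and DMSO wells.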

C33A = experiment: Primary qHTS to identify gynecologic anti-cancer compounds using libraries of approved drugs and bioactive compounds (AID 1345084); conditions: Gynecologic cancer cell panel viability, ATPlite luminescence, 48 h; series mostly up to 57.5 µM; note: % is set by controls: 0 for no effect and ±100 for the full control effect; nearly all actives have a fitted effect of over 55% in size
Outline: (§2)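 Cell viability after 48 h drug treatment, ATPlite luminescence readout; five doses.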

CAOV3 = experiment: as above; conditions: Gynecologic cancer cell panel viability, ATPlite luminescence, 48 h; series mostly up to 57.5 µM
Outline: as §2

CASKI = experiment: as above; conditions: Gynecologic cancer cell panel viability, ATPlite luminescence, 48 h; series mostly up to 57.5 µM
Outline: as §2

Es-2 = experiment: as above; conditions: Gynecologic cancer cell panel viability, ATPlite luminescence, 48 h; series mostly up to 57.5 µM
Outline: as §2

HeLa = experiment: as above; conditions: Gynecologic cancer cell panel viability, ATPlite luminescence, 48 h; series mostly up to 57.5 µM
Outline: as §2

Hek293T = experiment: as above; conditions: Gynecologic cancer cell panel viability, ATPlite luminescence, 48 h, control line for the selectivity index; series mostly up to 57.5 µM
Outline: as §2

JEG-3 = experiment: as above; conditions: Gynecologic cancer cell panel viability, ATPlite luminescence, 48 h; series mostly up to 57.5 µM
Outline: as §2

OV90 = experiment: as above; conditions: Gynecologic cancer cell panel viability, ATPlite luminescence, 48 h; series mostly up to 57.5 µM
Outline: as §2

CC(C)=CCC[C@](C)(O[C@@H]1O[C@H](CO)[C@@H](O)[C@H](O)[C@H]1O)[C@H]1CC[C@]2(C)[C@@H]1[C@H](O)CC1[C@@]3(C)CC[C@H](O)C(C)(C)C3[C@@H](O[C@@H]3O[C@H](CO)[C@@H](O)[C@H](O)[C@H]3O[C@@H]3O[C@@H](C)[C@H](O)[C@@H](O)[C@H]3O)C[C@]12C (some centres undefined)
inactive: max response (CRL-7250) -1.6% | max response (HEK293) -1.21% | max response (HaCat) -12.1% | max response (KB-3-1) 8.47% | outcome (NIH3T3 [1]) | outcome (NIH3T3 [2]) inactive [at 9.27 µM] | activity change, negative = cytotoxicity (C33A) -11.8% [at 11.6 µM] | activity change, negative = cytotoxicity (CAOV3) -9.95% [at 11.6 µM] | activity change, negative = cytotoxicity (CASKI) -3.66% [at 11.6 µM] | activity change, negative = cytotoxicity (Es-2) 5.12% [at 11.6 µM] | activity change, negative = cytotoxicity (HeLa) 11.5% [at 11.6 µM] | activity change, negative = cytotoxicity (Hek293T) -2.65% [at 11.6 µM] | activity change, negative = cytotoxicity (JEG-3) -0.108% [at 11.6 µM] | activity change, negative = cytotoxicity (OV90) -3.64% [at 11.6 µM]

CC/C=C/C(O)C(O)C1=C(C)C(=O)C2(O1)C(=O)NC(OC)(C(=O)c1ccccc1)C2O (centres undefined)
inactive: max response (CRL-7250) 0.865% | max response (HEK293) 2.1% | max response (HaCat) -3.32% | outcome (KB-3-1) | outcome (NIH3T3 [1]) | outcome (NIH3T3 [2]) inactive [at 17.4 µM] | Potency (C33A) | Potency (CAOV3) | outcome (CASKI) | Potency (Es-2) | Potency (HeLa) | Potency (Hek293T) | Potency (JEG-3) | Potency (OV90)

C=CC(C)(O)CCC1C(C)(O)CCC2C(C)(C)CCCC21C (centres undefined)
inactive: max response (CRL-7250) -9.7% | max response (HEK293) -3.72% | max response (HaCat) 3.9% | max response (KB-3-1) 9.64% | outcome (NIH3T3 [1]) | outcome (NIH3T3 [2]) | Potency (C33A) | Potency (CAOV3) | outcome (CASKI) | Potency (Es-2) | Potency (HeLa) | Potency (Hek293T) | Potency (JEG-3) | Potency (OV90)

COc1cc([C@@H](O[C@@H]2O[C@H](CO)[C@@H](O)[C@H](O)[C@H]2O)[C@@H]2CO[C@H](c3ccc(O)c(OC)c3)[C@H]2CO)ccc1O
inactive: outcome (CRL-7250) | max response (HEK293) 2.55% | max response (HaCat) 0.823% | max response (KB-3-1) -3.03% | outcome (NIH3T3 [1]) | outcome (NIH3T3 [2]) inactive [at 17.4 µM] | Potency (C33A) | Potency (CAOV3) | outcome (CASKI) | Potency (Es-2) | Potency (HeLa) | Potency (Hek293T) | Potency (JEG-3) | Potency (OV90)

Cc1ccccc1-c1cc(N2CCN(C)CC2)ncc1N(C)C(=O)C(C)(C)c1cc(C(F)(F)F)cc(C(F)(F)F)c1
inactive: max response (CRL-7250) 1.9% | max response (HEK293) -6.53% | max response (HaCat) -0.694% | max response (KB-3-1) -5.47% | outcome (NIH3T3 [1]) | outcome (NIH3T3 [2]) | Potency (C33A) | Potency (CAOV3) | outcome (CASKI) | Potency (Es-2) | Potency (HeLa) | Potency (Hek293T) | Potency (JEG-3) | Potency (OV90)

C[C@@H]1O[C@@H](O[C@H]2[C@H](OC(=O)[C@]34CCC(C)(C)C[C@H]3C3=CCC5[C@@]6(C)C[C@@H](O)[C@@H](O[C@@H]7O[C@H](CO)[C@@H](O)[C@H](O)[C@H]7O)[C@@](C)(CO)C6[C@H](O)C[C@@]5(C)[C@]3(C)CC4)OC[C@H](O)[C@@H]2O)[C@H](O)[C@H](O[C@@H]2OC[C@](O)(CO)[C@H]2O)[C@H]1O[C@@H]1OC[C@@H](O)[C@H](O[C@H]2O[C@H](C)[C@@H](O)[C@H](O)[C@@H]2O)[C@H]1O (some centres undefined)
inactive: outcome (CRL-7250) | max response (HEK293) 4.64% | max response (HaCat) 2.54% | outcome (KB-3-1) | outcome (NIH3T3 [1]) | outcome (NIH3T3 [2]) inactive [at 9.27 µM] | activity change, negative = cytotoxicity (C33A) 7.61% [at 6.55 µM] | activity change, negative = cytotoxicity (CAOV3) 0.345% [at 6.55 µM] | activity change, negative = cytotoxicity (CASKI) 0.644% [at 6.55 µM] | activity change, negative = cytotoxicity (Es-2) -2.14% [at 6.55 µM] | activity change, negative = cytotoxicity (HeLa) 14.1% [at 6.55 µM] | activity change, negative = cytotoxicity (Hek293T) 4.59% [at 6.55 µM] | activity change, negative = cytotoxicity (JEG-3) 14.8% [at 6.55 µM] | activity change, negative = cytotoxicity (OV90) -9.58% [at 6.55 µM]

Cc1nnc(-c2sc(NC(=O)[C@H](C(C)C)n3c(=O)[nH]c4ccccc4c3=O)nc2C)o1
inactive: max response (CRL-7250) -59.8% | max response (HEK293) -6.7% | max response (HaCat) -23.8% | max response (KB-3-1) 8.7% | outcome (NIH3T3 [1]) | outcome (NIH3T3 [2]) | Potency (C33A) | Potency (CAOV3) | outcome (CASKI) | Potency (HeLa) | Potency (Hek293T) | Potency (JEG-3) | Potency (OV90)

Cc1ccc2[nH]c(=O)c(C3=NN(C(=O)CCC(=O)O)C(c4ccc(Br)cc4)C3)c(-c3ccccc3)c2c1 (centres undefined)
inactive: max response (CRL-7250) 0.735% | max response (HEK293) 1.24% | max response (HaCat) -0.37% | max response (KB-3-1) 4.72% | outcome (NIH3T3 [1]) | outcome (NIH3T3 [2]) | Potency (C33A) | Potency (CAOV3) | outcome (CASKI) | Potency (Es-2) | Potency (HeLa) | Potency (Hek293T) | Potency (JEG-3) | Potency (OV90)

COc1ccc(-n2c(=O)[nH]c3cc(C(=O)NCc4ccc(Cl)cc4)sc3c2=O)nc1OC
inactive: max response (CRL-7250) 1.31% | max response (HEK293) 2.86% | max response (HaCat) -5.79% | max response (KB-3-1) 2.11% | outcome (NIH3T3 [1]) | outcome (NIH3T3 [2]) | Potency (C33A) | Potency (CAOV3) | outcome (CASKI) | Potency (Es-2) | Potency (HeLa) | Potency (Hek293T) | Potency (JEG-3) | Potency (OV90)

C=C(C)C(O)COc1ccc(CC(=O)O)cc1 (centres undefined)
inactive: max response (CRL-7250) -8.29% | max response (HEK293) 2.49% | max response (HaCat) -1.96% | outcome (KB-3-1) | outcome (NIH3T3 [1]) | outcome (NIH3T3 [2]) | Potency (C33A) | Potency (CAOV3) | outcome (CASKI) | Potency (Es-2) | Potency (HeLa) | Potency (Hek293T) | Potency (JEG-3) | Potency (OV90)
